A short description of test [1]: qHTS RealTime-Glo MT Cell Viability Assay in HepG2 cells - 40 hour (AID 1224870). Also: nearly all actives have a fitted effect of over 50% in size. Also: potency is read from the fitted curve at half-maximal effect. In a few lines: (§1)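 HepG2 cells (600/well) mixed with RealTime-Glo MT reagent, settled 5 h at 37 C/5% CO2 before compound addition. Nonlytic NanoLuc luminescence from viable-cell prosubstrate reduction read repeatedly during 40 h treatment at 37 C.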
On the technique in general: In qHTS, concentration-response curves come from the screen itself.

Test [2] in a line: A CellTox Green Cytotoxicity Assay to monitor cytotoxicity in HEK293 cells - 40 hour (AID 1224871). Also: nearly all actives have a fitted effect of over 45% in size. Also: potency is read from the fitted curve at half-maximal effect. In outline: (§2)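 Real-time, in one plate: 600 HEK293 cells/well with dead-cell DNA dye, pinned compound after 5 h, 37 C incubation over 40 h; viable cells give no appreciable fluorescence.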
Test [3] in a line: qHTS RealTime-Glo MT Cell Viability Assay in HEK293 cells - 16 hour (AID 1224872). Also: top concentration of the series differs between compounds; nearly all actives have a fitted effect of over 50% in size. In outline: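 Quantitative high-throughput screen of the Tox21 10K library in HEK293: cells and RealTime-Glo reagents plated together, compound added at 5 h, luminescence monitored through 40 h at 37 C.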
The nature of test [4]: qHTS RealTime-Glo MT Cell Viability Assay in HepG2 cells - 8 hour (AID 1224873). Also: nearly all actives have a fitted effect of over 55% in size. In a few lines: as §1
Test [5] can be described thus: A CellTox Green Cytotoxicity Assay to monitor cytotoxicity in HepG2 cells - 16 hour (AID 1224876). Also: nearly all actives have a fitted effect of over 45% in size. Also: potency is read from the fitted curve at half-maximal effect. In a few lines:
(§3)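 Cytotoxicity was tracked as dead-cell DNA fluorescence in HepG2 cells treated with test compounds at 37 C; each time-point value comes from one kinetic series spanning 0, 8, 16, 24, 32 and 40 h.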

Test [6] in a line: qHTS RealTime-Glo MT Cell Viability Assay in HepG2 cells - 32 hour (AID 1224877). Also: nearly all actives have a fitted effect of over 55% in size. In outline:
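Compound treatment began 5 h after plating HepG2 cells (600/well) with NanoLuc luciferase and prosubstrate. Plates stayed at 37 C for 40 h; luminescence was captured at six time points, 0 h through 40 h.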

The nature of test [7]: A CellTox Green Cytotoxicity Assay to monitor cytotoxicity in HepG2 cells - 24 hour (AID 1224878). Also: nearly all actives have a fitted effect of over 45% in size. Also: potency is read from the fitted curve at half-maximal effect. In a few lines: as §3
Test [8] can be described thus: A CellTox Green Cytotoxicity Assay to monitor cytotoxicity in HepG2 cells - 40 hour (AID 1224879). Also: nearly all actives have a fitted effect of over 40% in size. Also: potency is read from the fitted curve at half-maximal effect. In outline:
as §3

A short description of test [9]: qHTS RealTime-Glo MT Cell Viability Assay in HEK293 cells - 40 hour (AID 1224874). Also: nearly all actives have a fitted effect of over 50% in size. As to conditions: RealTime-Glo luminescence; max response: active compounds read low. In outline:
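Kinetic, non-lysing viability readout. Seed HEK293 (600/well) with reagent, incubate 5 h at 37 C/5% CO2, pin 23 nL compound in DMSO, incubate at 37 C, read luminescence at 0, 8, 16, 24, 32, 40 h.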

Test [10] is described as follows: A CellTox Green Cytotoxicity Assay to monitor cytotoxicity in HEK293 cells - 24 hour (AID 1224875). Also: series mostly up to about 77 µM; nearly all actives have a fitted effect of over 45% in size. In outline: as §2

The structures appear in SMILES notation. Results filed as inconclusive are left out. A number with no mark means an inactive call. Active and inactive are the calls of the source. Calls follow the shape of the dose curve; as a rule, active = well fitted curve in the direction sought with a large enough effect in the repeat runs; inconclusive = weak or mixed curves; inactive = no such curve, though single readings can be large; an effect the other way counts as inactive or inconclusive.
% is scaled to controls: 0 for no effect and ±100 for the full control effect.

As for `CS(C)=O`, the Potency entry in [1], in [2], in test [3], in [5], in [6] and in test [7] was “inactive” throughout. Further, the Potency entry in test [8] is “inactive”. Also, the molecule was called inactive in test [4].
As to `CC1=C(C)C(=O)C(C(CCCCCC(=O)O)c2ccccc2)=C(C)C1=O` (stereo not given), the Potency result in test [1], in test [2], in test [10], in [5], in test [6] and in test [7] was “inactive” each time. For the same molecule, the Potency entry in test [8] was “inactive”. In [4], the molecule was classed as inactive. In addition, the max response in [9] was 3.36%.
Turning to `Clc1ccccc1-c1nc(-c2ccncc2)no1`, the Potency result in test [1], in test [2], in [10], in test [5] and in [7] was “inactive” each time. Besides, the outcome in [4] was inactive.
As to `c1ccc(CCNc2nc(-c3ccccc3)cs2)cc1`, the Potency entry in test [1], in test [3], in [6] and in test [8] was “inactive” throughout. In addition, in test [4], the molecule was classed as inactive. In addition, the max response in test [9] was -22.9%.
Regarding `O=[N+]([O-])c1cccc(I)c1`, the Potency result in test [1], in test [3], in [10], in [5], in [6] and in test [7] was “inactive” each time. Besides, the Potency result in test [8] was “inactive”. In test [4], the molecule was called inactive. In addition, in [9], the max response is 0.342%.
For the molecule `CCCCOC(=O)C(C)Oc1ccc(Oc2ccc(C(F)(F)F)cn2)cc1` (stereo not given), the Potency entry in [1], in test [2], in test [10], in test [5], in [6] and in test [7] was “inactive” throughout. Moreover, the Potency entry in test [8] is “inactive”. Further, the result in test [4] was inactive. The max response in test [9] was -1.23%.
As to `O=C(OCCN1CCOCC1)c1cccnc1Nc1cccc(C(F)(F)F)c1`, the Potency result in test [1], in [2], in test [10], in test [5], in test [7] and in test [8] was “inactive” each time. The result in test [4] was inactive.
For `CC(C)(C)NCC(O)COc1ccc(NC(=O)NC2CCCCC2)cc1` (stereo not given), the Potency result in test [2], in test [10], in test [5], in [7] and in test [8] was “inactive” throughout.
On to `CCOc1ccc2c(c1)C(C)CC(C)(C)N2` (stereo not given), for which the Potency result in test [1], in test [3] and in test [6] was “inactive” throughout. The outcome in test [4] was inactive. Besides, the max response in [9] is -1.9%. Further, the values for the Potency in test [7] and in test [8] were 49 µM (active) and 43.6 µM (active), respectively.
In the case of `C[C@H](CN1CCCC1)C(=O)c1ccc(C(F)(F)F)cc1`, the molecule was called inactive in test [4]. Also, the Potency in [5], in test [7] and in test [8] was 21.3 µM (active) each time.
In the case of `CC(C)C[C@H](NC(=O)[C@H](Cc1ccccc1)NC(=O)c1cnccn1)B(O)O`, the Potency was 21.3 nM (active) in test [1]; 37.9 nM (active) in test [2]; 13.4 µM (active) in test [5]; 0.0952 µM (active) in test [7]; 0.0151 µM (active) in [8]. Further, the molecule was called inactive in test [4]. Further, the Potency result in [10] is “inactive”.
As to `O=C1c2ccccc2C(=O)C1c1ccc2ccccc2n1`, the Potency entry in test [1], in test [5], in [6], in [7] and in test [8] was “inactive” in each case. For the same molecule, the molecule was called inactive in [4].
As to `COc1cccc([C@H](O)C2CCN(CCc3ccc(F)cc3)CC2)c1OC`, the Potency entry in [1], in [2], in test [10], in [5], in test [6] and in [7] was “inactive” in each case. Besides, the result in [4] was inactive.
Regarding `C[C@]12CCC(=O)C=C1[C@@H]1C[C@@H]1[C@H]1[C@@H]3[C@@H]4C[C@@H]4[C@@]4(CCC(=O)O4)[C@@]3(C)CC[C@@H]12`, the Potency entry in test [1], in test [2], in [10], in test [5], in [6] and in [7] was “inactive” in each case. Further, the Potency entry in [8] was “inactive”. In addition, the outcome in [4] was inactive.
For `O=C(Cl)c1ccc(F)c(Cl)c1`, the Potency entry in test [1], in test [2], in test [5], in [6], in test [7] and in [8] was “inactive” throughout. Besides, the outcome in test [4] was inactive. In addition, the max response in test [9] is 35.2%.
`COc1ccc(C(=O)c2ccc(C)cc2)c(O)c1`: the Potency entry in test [1], in [2], in test [10], in test [5], in test [6] and in [7] was “inactive” each time. The Potency entry in test [8] is “inactive”. Also, the result in test [4] was inactive.
In the case of `CC(C)=CCC/C(C)=C/C=N/O`, the Potency entry in test [1], in test [3], in test [5], in test [6], in [7] and in test [8] was “inactive” in each case. Besides, the call in [4] was inactive. The max response in [9] is -25.1%.
Regarding `CCn1nc(Cc2ccccc2)cc1C1CCN(C[C@H]2C[C@H](N(C)[C@@H](C(=O)O)C(C)C)C[C@@H]2c2cccc(F)c2)CC1`, the Potency result in test [1], in [2], in test [10], in [5], in test [6] and in [7] was “inactive” in each case. Moreover, the call in test [4] was inactive.
Turning to `CC1=CC(=C(c2ccc(N)cc2)c2ccc(N)cc2)C=CC1=N`, the values for the activity change, negative = cytotoxic in [1] and in [6] were -1.71% [at 6.97 µM] and -1.73% [at 6.97 µM], respectively. Moreover, the figures for the cytotoxicity increase in test [2], in test [5] and in test [8] were 5.33% [at 6.97 µM], 1.38% [at 6.97 µM] and 5.34% [at 6.97 µM], respectively. The viability change, negative = cytotoxic in test [4] was 2.31% [at 6.97 µM]. Moreover, the activity change in test [10] is -0.584% [at 6.97 µM, active compounds read high]. For the same molecule, in test [7], the cytotoxicity is 0.887% [at 6.97 µM].
On to `N#Cc1ccc(CC(=O)c2cccc(C(F)(F)F)c2)cc1`, for which the Potency entry in [1], in test [2], in [10], in test [5], in test [6] and in test [7] was “inactive” in each case. The Potency entry in test [8] is “inactive”. For the same molecule, the result in test [4] was inactive.
